Results as given in PubChem BioAssay AID1159580 (chemical genetic matrix, 2015).
In all, about 5,500 compounds went through this assay and about 2,000 (36%) were called active. About 18% were inconclusive and are not listed. Cut-off read from the data, not from the text of the source: active = normalized growth mostly below about 0.91 (no sharp cut-off); inconclusive = no clear call, values can overlap the other calls; inactive = mostly above about 0.92. Some of the results follow.

Assay: chemical genetic growth profiling, strain panel (AID 1159580);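 note: tested at 20 µM; growth read once vehicle control cultures reached saturation at 30 °C; 1 = growth at the plate median or of vehicle wells; lower values mean less growth of the strain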
Settings: growth OD
[1] = S. cerevisiae deletion strains, locus YDL101C, strain DUN1, stronger effect = lower value
[2] = S. cerevisiae deletion strains, locus YHR030C, strain SLT2, stronger effect = lower value

Measured: normalized growth

N/C(=N/OCc1c(F)cccc1Cl)c1ccc(Cl)cc1
inactive: S. cerevisiae deletion strains, locus YAR019C, strain CDC15, stronger effect = lower value 0.914 | S. cerevisiae deletion strains, locus YBL105C, strain PKC1, stronger effect = lower value 0.922 | S. cerevisiae deletion strains, locus YBR135W, strain CKS1, stronger effect = lower value 0.929 | S. cerevisiae deletion strains, locus YBR136W, strain MEC1, stronger effect = lower value 0.92 | S. cerevisiae deletion strains, locus YBR160W, strain CDC28, stronger effect = lower value 0.932 | S. cerevisiae deletion strains, locus YDL017W, strain CDC7, stronger effect = lower value 0.921 | S. cerevisiae deletion strains, locus YDL028C, strain MPS1, stronger effect = lower value 0.93 | [1] 0.921 | S. cerevisiae deletion strains, locus YDL108W, strain KIN28, stronger effect = lower value 0.922 | S. cerevisiae deletion strains, locus YDL132W, strain cdc53, stronger effect = lower value 0.95 | S. cerevisiae deletion strains, locus YDL214C, strain PRR2, stronger effect = lower value 0.91 | S. cerevisiae deletion strains, locus YDR052C, strain DBF4, stronger effect = lower value 0.941 | S. cerevisiae deletion strains, locus YDR054C, strain cdc34, stronger effect = lower value 0.905 | S. cerevisiae deletion strains, locus YDR226W, strain ADK1, stronger effect = lower value 0.905 | S. cerevisiae deletion strains, locus YDR477W, strain SNF1, stronger effect = lower value 0.92 | S. cerevisiae deletion strains, locus YER123W, strain YCK3, stronger effect = lower value 0.934 | S. cerevisiae deletion strains, locus YER133W, strain GLC7, stronger effect = lower value 0.912 | S. cerevisiae deletion strains, locus YFL009W, strain cdc4, stronger effect = lower value 0.913 | S. cerevisiae deletion strains, locus YFL029C, strain CAK1, stronger effect = lower value 0.922 | S. cerevisiae deletion strains, locus YFR003C, strain YPI1, stronger effect = lower value 0.924 | S. cerevisiae deletion strains, locus YFR019W, strain FAB1, stronger effect = lower value 0.914 | S. cerevisiae deletion strains, locus YFR028C, strain CDC14, stronger effect = lower value 0.94 | S. cerevisiae deletion strains, locus YGR040W, strain KSS1, stronger effect = lower value 0.919 | S. cerevisiae deletion strains, locus YGR052W, strain FMP48, stronger effect = lower value 0.925 | S. cerevisiae deletion strains, locus YGR092W, strain DBF2, stronger effect = lower value 0.824 | S. cerevisiae deletion strains, locus YHR082C, strain KSP1, stronger effect = lower value 0.974 | S. cerevisiae deletion strains, locus YHR205W, strain SCH9, stronger effect = lower value 0.765 | S. cerevisiae deletion strains, locus YIL147C, strain SLN1, stronger effect = lower value 0.916 | S. cerevisiae deletion strains, locus YJL095W, strain BCK1, stronger effect = lower value 0.842 | S. cerevisiae deletion strains, locus YJL128C, strain PBS2, stronger effect = lower value 0.945 | S. cerevisiae deletion strains, locus YJL157C, strain FAR1, stronger effect = lower value 0.929 | S. cerevisiae deletion strains, locus YJR016C, strain ILV3, stronger effect = lower value 0.929 | S. cerevisiae deletion strains, locus YJR066W, strain TOR1 (second series), stronger effect = lower value 0.962 | S. cerevisiae deletion strains, locus YJR066W, strain TOR1, stronger effect = lower value 0.93 | S. cerevisiae deletion strains, locus YKL048C, strain ELM1, stronger effect = lower value 0.903 | S. cerevisiae deletion strains, locus YKL067W, strain YNK1, stronger effect = lower value 0.923 | S. cerevisiae deletion strains, locus YKL101W, strain HSL1, stronger effect = lower value 0.911 | S. cerevisiae deletion strains, locus YKL193C, strain SDS22, stronger effect = lower value 0.907 | S. cerevisiae deletion strains, locus YKL203C, strain TOR2, stronger effect = lower value 0.997 | S. cerevisiae deletion strains, locus YLR133W, strain CKI1, stronger effect = lower value 0.935 | S. cerevisiae deletion strains, locus YLR403W, strain SFP1, stronger effect = lower value 0.847 | S. cerevisiae deletion strains, locus YML070W, strain DAK1, stronger effect = lower value 0.909 | S. cerevisiae deletion strains, locus YMR001C, strain CDC5, stronger effect = lower value 0.916 | S. cerevisiae deletion strains, locus YMR205C, strain PFK2 (second series), stronger effect = lower value 0.886 | S. cerevisiae deletion strains, locus YMR277W, strain FCP1, stronger effect = lower value 0.919 | S. cerevisiae deletion strains, locus YNL006W, strain LST8, stronger effect = lower value 0.928 | S. cerevisiae deletion strains, locus YNL020C, strain ARK1, stronger effect = lower value 0.926 | S. cerevisiae deletion strains, locus YNL161W, strain CBK1, stronger effect = lower value 0.916 | S. cerevisiae deletion strains, locus YNL183C, strain NPR1, stronger effect = lower value 0.956 | S. cerevisiae deletion strains, locus YNL207W, strain RIO2, stronger effect = lower value 0.903 | S. cerevisiae deletion strains, locus YNL222W, strain SSU72, stronger effect = lower value 0.933 | S. cerevisiae deletion strains, locus YNL307C, strain MCK1 (second series), stronger effect = lower value 0.917 | S. cerevisiae deletion strains, locus YOL078W, strain AVO1, stronger effect = lower value 0.915 | S. cerevisiae deletion strains, locus YOL136C, strain PFK27, stronger effect = lower value 0.901 | S. cerevisiae deletion strains, locus YOR061W, strain CKA2, stronger effect = lower value 0.966 | S. cerevisiae deletion strains, locus YOR119C, strain RIO1, stronger effect = lower value 0.983 | S. cerevisiae deletion strains, locus YOR231W, strain MKK1, stronger effect = lower value 0.932 | S. cerevisiae deletion strains, locus YOR329C, strain SCD5, stronger effect = lower value 0.915 | S. cerevisiae deletion strains, locus YPL031C, strain PHO85, stronger effect = lower value 0.902 | S. cerevisiae deletion strains, locus YPL153C, strain RAD53, stronger effect = lower value 0.933 | S. cerevisiae deletion strains, locus YPL204W, strain HRR25, stronger effect = lower value 0.908 | S. cerevisiae deletion strains, locus YPL209C, strain IPL1, stronger effect = lower value 0.919 | S. cerevisiae deletion strains, locus YPR025C, strain CCL1, stronger effect = lower value 0.926 | S. cerevisiae deletion strains, locus YPR106W, strain ISR1, stronger effect = lower value 0.915 | S. cerevisiae deletion strains, locus YPR111W, strain DBF20, stronger effect = lower value 0.911 | S. cerevisiae deletion strains, strain NNK1, stronger effect = lower value 0.899 | S. cerevisiae deletion strains, strain TSCII, stronger effect = lower value 0.91
active: [2] 0.721 | S. cerevisiae deletion strains, locus YHR079C, strain IRE1, stronger effect = lower value 0.326 | S. cerevisiae deletion strains, locus YLR113W, strain HOG1, stronger effect = lower value 0.785 | S. cerevisiae deletion strains, locus YPL256C, strain CLN2, stronger effect = lower value 0.767

N=C(N)SCc1c(F)cccc1Cl
inactive: S. cerevisiae deletion strains, locus YAL013W, strain DEP1, stronger effect = lower value 0.996 | S. cerevisiae deletion strains, locus YBR229C, strain ROT2, stronger effect = lower value 0.986 | S. cerevisiae deletion strains, locus YCL061C, strain MRC1, stronger effect = lower value 1.01 | [1] 0.968 | S. cerevisiae deletion strains, locus YDL134C, strain PPH21, stronger effect = lower value 1 | S. cerevisiae deletion strains, locus YDR150W, strain NUM1, stronger effect = lower value 0.984 | S. cerevisiae deletion strains, locus YEL061C, strain CIN8, stronger effect = lower value 0.98 | S. cerevisiae deletion strains, locus YGR078C, strain PAC10, stronger effect = lower value 0.989 | S. cerevisiae deletion strains, locus YGR229C, strain SMI1, stronger effect = lower value 0.998 | [2] 0.947 | S. cerevisiae deletion strains, locus YHR087W, strain rtc3, stronger effect = lower value 0.978 | S. cerevisiae deletion strains, locus YJR043C, strain POL32, stronger effect = lower value 0.99 | S. cerevisiae deletion strains, locus YJR075W, strain HOC1, stronger effect = lower value 0.991 | S. cerevisiae deletion strains, locus YKL190W, strain CNB1, stronger effect = lower value 0.983 | S. cerevisiae deletion strains, locus YLR039C, strain RIC1, stronger effect = lower value 0.978 | S. cerevisiae deletion strains, locus YLR058C, strain SHM2 (second series), stronger effect = lower value 0.986 | S. cerevisiae deletion strains, locus YLR085C, strain ARP6, stronger effect = lower value 0.993 | S. cerevisiae deletion strains, locus YLR262C, strain YPT6, stronger effect = lower value 0.989 | S. cerevisiae deletion strains, locus YML094W, strain GIM5, stronger effect = lower value 0.935 | S. cerevisiae deletion strains, locus YMR219W, strain ESC1, stronger effect = lower value 1 | S. cerevisiae deletion strains, locus YMR263W, strain SAP30, stronger effect = lower value 1.04 | S. cerevisiae deletion strains, locus YNL128W, strain TEP1, stronger effect = lower value 0.968 | S. cerevisiae deletion strains, locus YNL153C, strain GIM3, stronger effect = lower value 1.01 | S. cerevisiae deletion strains, locus YNL298W, strain CLA4 (second series), stronger effect = lower value 0.96 | S. cerevisiae deletion strains, locus YNL322C, strain KRE1, stronger effect = lower value 0.982 | S. cerevisiae deletion strains, locus YNR030W, strain Alg12, stronger effect = lower value 0.975 | S. cerevisiae deletion strains, locus YPL055C, strain LGE1, stronger effect = lower value 0.956 | S. cerevisiae deletion strains, locus YPL241C, strain CIN2, stronger effect = lower value 1.12 | S. cerevisiae deletion strains, locus YPR135W, strain CTF4, stronger effect = lower value 0.896 | S. cerevisiae strains, strain wild type, stronger effect = lower value 0.986
